# Pf growth 96h: Primary qHTS for delayed death inhibitors of the malarial parasite plastid, 96 hour incubation | P. falciparum luciferase reporter growth, 96 h | Potency, µM (series often up to 28.7 µM), usual class: inhibitors | 6.9% of 320,000 active | AID 504834, 2011
#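 Readout is luminescence from an integrated firefly luciferase in P. falciparum. Red cells, 2% hematocrit and 0.05% parasitemia final, were cultured with compound through two parasite generations (96 hours) at 37 C, 5% CO2.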
# Pf growth 48h: Primary qHTS for delayed death inhibitors of the malarial parasite plastid, 48 hour incubation; P. falciparum luciferase growth in erythrocytes, 48 h; Potency, µM (highest dose often 28.7 µM), actives largely listed as inhibitors; 5.9% of 310,000 active
#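 Erythrocytes infected with P. falciparum carrying an integrated firefly luciferase reporter (2% hematocrit, 0.1% parasitemia final) were exposed to compounds in RPMI 1640 with 0.5% Albumax at 37 C, 5% CO2. Growth inhibition was scored as reduced luminescence.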
# Cycloheximide cs: Cycloheximide Counterscreen for Small Molecule Inhibitors of Shiga Toxin. AID 2314, 2010. 12% of 300,000 active. max response, %. cell reporter, cycloheximide protein synthesis inhibition counterscreen; in the data active = max response mostly above about 13%, no sharp cut-off; inactive = mostly below about 14%; note: read at 38.3 µM for the half of the compounds with a filed dose
# Shiga inhibitor: A qHTS for Small Molecule Inhibitors of Shiga Toxin | 9.2% of 290,000 active | AID 2315, 2010 | inhibition, % at 38.7 µM | Vero cells, Shiga toxin protein synthesis inhibition reporter; in the data active = inhibition mostly above about 28%, no sharp cut-off; inactive = mostly below about 43%
# HCMV inh: qHTS Assay for inhibitors of the human cytomegalovirus (HCMV); HFF cells, HCMV-luciferase reporter, 72 h; hits give low values; activity change, negative = inhibition, % at 57.5 µM; 4.5% of 410,000 active; AID 1259415, 2018; in the data active = activity change below about -60%; inconclusive = no clear call, values can overlap the other calls; inactive = above about -39%
#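 Human foreskin fibroblasts infected with luciferase-reporter HCMV at MOI 1 PFU/cell, compounds at two doses. Luciferase measured 72 h post infection; normalized to buffer-only basal and Salinomycin (10uM) controls.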
# Numbers stand for hits; - = inactive; ? = inconclusive; . = not tested or not shown; + = active, no number; [ ] = remark or other dose. Shown are actives, neighbours in structure and some others; about 20% of the full set was active somewhere. Unless noted, calls come from the whole dose curve; as a rule, active = well fitted inhibition curve with a large enough effect; inconclusive = small, poorly fitted or top-dose-only effect, or another doubt; inactive = no such curve, though single readings can be large or run the other way.
SMILES,Pf growth 96h,Pf growth 48h,Cycloheximide cs,Shiga inhibitor,HCMV inh
O/N=C/c1cc(Cl)ccc1OCc1cccc2ccccc12,-,-,-,-,.
O=C(CSc1nccc(=O)[nH]1)Nc1ccc(Br)c(Cl)c1,.,-,-,-,-
Cc1cccn2c(=O)c(/C=C3\SC(=S)NC3=O)c(NCCCN3CCOCC3)nc12,?,13µM,-,-,?
O=C(/C=N/NC(=O)c1ccc(Cl)cc1Cl)c1ccccc1,-,-,30.4,72.0,-
S=C1NC2(CCCCC2)Cc2ccccc21,12µM,?,-,-,-
CC1(C)Cc2c(c(N3CCCC3)nc3sc(C(=O)Nc4ccccc4)c(N)c23)CO1,13.1µM,14.7µM,40.6,79.7,-
C=CCNC(=O)COc1ccc(Oc2ccccc2)cc1,-,-,51.7,64.2,-
O=C(O)CCC(=O)NC(c1ccccc1)c1ccccc1,-,-,-,-,-
O=S(=O)(CCc1ccccc1)CS(=O)(=O)CCc1ccccc1,.,.,.,.,-
O=C1CCN(C(=O)CNC(=O)Cc2ccccc2)CC1,-,?,-,-,-
Cc1ccccc1CC1SC(N=C(N)N)=NC1=O (centres undefined),?,-,-,.,-
COc1cc(C(C)=O)ccc1COc1ccc(C(=O)O)cc1OC,-,-,-,-,-
O=C(CN1C(=O)c2ccccc2S1(=O)=O)NCc1c(F)cccc1F,-,?,.,.,-
COc1ccc(OC)c(-c2csc(NC(=O)Cc3cccs3)n2)c1,-,-,-,-,-
CCOc1ccccc1C(=O)NC1CCN(Cc2nnnn2C2CCCC2)CC1,13.1µM,?,-,-,-
CCC1CCCCN1Cc1c(O)ccc2c(=O)c(-c3ccccc3)coc12 (centres undefined),-,?,-,.,-92
Cc1ccc(-c2csc3ncnc(-n4nnc5ccccc54)c23)cc1,?,-,-,-,?
CC(=O)Nc1c2c(nn1-c1ccc(C)cc1C)CSC2,10µM,?,-,-,-
Cc1cccc2cc3c(N)c(C#N)sc3nc12,.,?,-,-,-63.5
Cc1oc(-c2ccccc2F)nc1CSCC(=O)NCc1ccc2c(c1)OCO2,-,-,-,-,-
CC(=O)N1c2ccc(S(=O)(=O)NCC3CCC(C(=O)N(C)Cc4ccccc4)CC3)cc2CC1C (centres undefined),?,13µM,-,-,-
CCOc1cccc(C(=O)Nc2ccc(NC(=O)c3cc4ccccc4o3)c(OC)c2)c1,-,-,-,-,-
CC(=O)c1cccc(OCc2cc(C(=O)N(C)CCc3ccccn3)no2)c1,?,-,15,-,-
COc1cc2c(cc1OC)C1CC(=O)C(CC(C)C)CN1CC2 (centres undefined),-,-,-,-,-62
O=C(CCCN1C(=O)c2cccnc2Oc2ccc(Cl)cc21)N1CCCCC1,13µM,?,-,-,-
SMILES,Pf growth 96h,Pf growth 48h,Cycloheximide cs,Shiga inhibitor,HCMV inh
Cc1ccc(CCNC(=O)c2cc3c(s2)-c2ccccc2OC3)cc1,.,.,-,-,-89
Cc1cc(/C=C2\SC(=O)N(C)C2=O)c(C)n1-c1ccc(S(N)(=O)=O)cc1,-,-,22,-,-
O=C(Oc1ccccc1/C=C\C(=O)c1cc2ccccc2o1)c1cccc(F)c1,-,-,37,41,-
COc1ccc(/C(N)=N/OC(=O)c2ccc([N+](=O)[O-])c(C)c2)cc1OC,?,-,-,-,-
O=C(NC12CC3CC(CC(C3)C1)C2)c1cccnc1,-,-,-,-,-
Clc1ccc(C(c2ccccc2)N2CCN(c3ccccn3)CC2)cc1 (centres undefined),6.57µM,?,-,-,-
O=Cc1s/c(=N\S(=O)(=O)c2ccccc2)n(CCCCl)c1Cl,-,-,-,-,-108
CC(=O)c1ccc(Oc2ncnc3sccc23)cc1,-,-,48,80,-
Cc1ccc(S(=O)(=O)N2C3CCCCC3O[C@H]2CC(=O)OCc2ccccc2)cc1 (some centres undefined),.,.,.,.,-
CC(Oc1ccc(F)cc1)C(=O)Nc1cc(-c2ccc(F)c(F)c2)no1 (centres undefined),.,.,.,.,-
COc1ccc(CC(=O)Nc2nc3c(s2)CC(C)CC3)cc1 (centres undefined),.,.,.,.,-
COc1ccc2c(c1)CCC(C)N2C(=O)C(=O)c1c[nH]c2ccccc12 (centres undefined),-,-,-,-,-
Cc1ccc(N2C(=O)NC(=O)C(CCc3ccccn3)(Cc3cccc(Cl)c3Cl)C2=O)cc1 (centres undefined),2.3µM,-,-,-,-
O=C1c2ccccc2C(Nc2ccc3c(c2)OCCO3)N1c1ccc(Cl)cn1 (centres undefined),-,.,9.9,-,-
COCCCNC(=O)C(=O)NC1CCCCC1C (centres undefined),-,-[1.15 µM],-,-,-
COc1ccccc1-n1ncc2c(=O)[nH]c(SCC(=O)Nc3ccc(Cl)cc3)nc21,.,.,.,.,-
Cc1cc(C)c2nc(N3CCC(C(=O)NCC4CCCO4)CC3)sc2c1 (centres undefined),-,-,21.0,-,-
Cc1ccc(C(=O)Nc2ccc(N3CCN(C(=O)c4cccs4)CC3)cc2)c(Cl)c1,-,9.28µM,-,-,?
Cc1ccc(NS(=O)(=O)c2cccc(C(=O)NNC(=O)c3cccn3C)c2)c(C)c1,-,-,24,-,-
CCOC(=O)C1CCCN(S(=O)(=O)CCNC(=O)c2ccc(F)cc2)C1 (centres undefined),-,-,.,.,-
O=Cc1cc(N=Nc2cccc(C(=O)O)c2)ccc1O,-,-,38.7,76.3,-
COc1ccc(CCNC(=O)C(=O)NCC(c2ccco2)S(=O)(=O)c2ccccc2)cc1 (centres undefined),.,.,.,.,-
COc1cc(/C=C(\C#N)c2ccccn2)ccc1OCc1ccccc1Cl,2.3µM,1.9µM,-,-,-
O=C(Nc1ccc(Cl)cc1)N1CCCC1,.,-,14,-,-
Cc1cc(N)ccc1-c1cc2ccccc2oc1=O,?,-,16.7,.,-
